# Measurements: PubChem BioAssay (NCATS)
# Where “and” joins values, the source holds several entries; their conditions need not be identical. Identical values can stand only once. Inconclusive results are not listed. More than one record can exist for a structure, and the calls need not agree. Calls of active or inactive are those of the source. Calls come from the whole dose curve; as a rule, active = well fitted curve in the direction sought with a large enough effect; inconclusive = small, poorly fitted or top-dose-only effect, or another doubt; inactive = no such curve, though single readings can be large; an effect the other way counts as inactive or inconclusive.
# Key:
# [1] = molecular target: Cytochrome P450 3A4 (Homo sapiens) (UniProt P08684); assay: qHTS Assay for Inhibitors and Substrates of Cytochrome P450 3A4 (AID 884); note: nearly all actives have a fitted effect of over 50% in size; note: potency is the fitted concentration of half-maximal effect; for activity change, negative = inhibition: series mostly up to about 57 µM; % is set by controls: 0 for no effect and ±100 for the full control effect
# Sequence of Cytochrome P450 3A4 (Homo sapiens) (P08684 whole entry, looked up): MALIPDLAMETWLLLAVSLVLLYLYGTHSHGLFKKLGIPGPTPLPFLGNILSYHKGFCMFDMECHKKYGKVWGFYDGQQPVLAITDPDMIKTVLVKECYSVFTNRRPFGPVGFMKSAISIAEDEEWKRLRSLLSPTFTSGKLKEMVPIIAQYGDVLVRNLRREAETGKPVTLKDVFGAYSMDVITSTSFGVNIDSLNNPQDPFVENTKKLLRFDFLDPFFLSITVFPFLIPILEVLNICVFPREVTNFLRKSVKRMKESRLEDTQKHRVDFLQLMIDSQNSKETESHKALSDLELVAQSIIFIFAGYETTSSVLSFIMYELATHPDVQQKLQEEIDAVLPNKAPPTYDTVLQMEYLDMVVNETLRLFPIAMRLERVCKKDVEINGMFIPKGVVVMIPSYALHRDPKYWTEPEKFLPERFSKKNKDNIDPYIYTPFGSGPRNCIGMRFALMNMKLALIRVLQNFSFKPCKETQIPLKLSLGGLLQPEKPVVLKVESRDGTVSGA
# How it was run: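 20 nM human CYP3A4 with 25 uM Luciferin-PPXE (at KM) in 200 mM KPO4, preincubated 10 min with compound; NADPH regeneration started a 60 min RT reaction. Luciferin detected by luminescence, normalized to 57 uM ketoconazole as full inhibition.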
# [2] = molecular target: Cytochrome P450 3A4 (Homo sapiens) (UniProt P08684); assay: qHTS Assay for Activators of Cytochrome P450 3A4 (AID 885); note: nearly all actives have a fitted effect of over 65% in size
# How it was run: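 20nM CYP3A4 + 25uM Luciferin-PPXE (=KM), 200mM KPO4; cpd 10 min RT; NADPH regen, 60 min RT; stop w/ detection buffer, 20 min; luminescence. Normalized to 57 uM ketoconazole.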
# [3] = Confirmation and Secondary Assay for Modulators of Hemoglobin Beta Chain Splicing at IVS2 654 locus (AID 910);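 note: HeLa cells stably carrying EGFP split by mutant beta-globin IVS2-654 intron; % of control where 0% means no effect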
# How it was run: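 HeLa cells stably expressing EGFP interrupted by β-globin IVS2-654 intron, seeded overnight in Opti-MEM/2% FCS, then treated 2 days at 37 °C. Restored splicing read as total peak GFP intensity per well by laser scanning cytometry (488 nm excitation, 500–520 nm emission); 500 nM antisense PNA as control.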
# [4] = Confirmation and Secondary Assay for Modulators of Hemoglobin Beta Chain Splicing at IVS2 705 locus (AID 930);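 note: HeLa cells stably expressing the EGFP-705 splicing reporter; GFP fluorescence per well restored by corrected splicing of the IVS2-705 intron in EGFP; series mostly up to about 46 µM; % of control where 0% means no effect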
# How it was run: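 Per-well GFP, captured at 1 x 8 µm resolution with 488 nm excitation, served as the read-out for HeLa EGFP-705 cells incubated 2 days with test compound versus DMSO.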
# [5] = molecular target: Cytochrome P450 2D6 (Homo sapiens) (UniProt P10635); assay: qHTS Assay for Inhibitors and Substrates of Cytochrome P450 2D6 (AID 891); note: nearly all actives have a fitted effect of over 60% in size; note: potency is the fitted concentration of half-maximal effect;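 for activity change, negative = inhibition: luciferin methyl ether substrate demethylated by CYP2D6 with NADPH regeneration; % is set by controls: 0 for no effect and ±100 for the full control effect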
# Sequence of Cytochrome P450 2D6 (Homo sapiens) (P10635 whole entry, looked up): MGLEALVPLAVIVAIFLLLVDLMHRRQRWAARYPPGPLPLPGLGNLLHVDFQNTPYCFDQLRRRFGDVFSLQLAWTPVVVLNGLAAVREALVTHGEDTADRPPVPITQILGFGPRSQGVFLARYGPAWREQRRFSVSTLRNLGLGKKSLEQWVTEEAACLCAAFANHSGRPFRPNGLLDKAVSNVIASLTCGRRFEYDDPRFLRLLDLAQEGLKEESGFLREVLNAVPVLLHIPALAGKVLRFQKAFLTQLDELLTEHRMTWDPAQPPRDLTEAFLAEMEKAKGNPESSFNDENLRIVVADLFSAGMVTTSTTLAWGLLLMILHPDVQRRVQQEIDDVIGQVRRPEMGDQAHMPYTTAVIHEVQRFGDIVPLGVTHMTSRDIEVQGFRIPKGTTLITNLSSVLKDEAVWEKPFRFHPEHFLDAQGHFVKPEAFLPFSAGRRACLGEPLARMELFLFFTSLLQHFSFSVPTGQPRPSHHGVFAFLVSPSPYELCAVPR
# How it was run: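 Human CYP2D6 (5 nM) with 30 uM Luciferin-ME EGE (at Km) in 100 mM KPO4, compound preincubated 10 min, then NADPH regeneration system for 60 min at room temperature. Luciferin read by luminescence; normalized to 1.43 uM quinidine.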
# [6] = molecular target: Cytochrome P450 2C19 (Homo sapiens) (UniProt P33261); assay: qHTS Assay for Inhibitors and Substrates of Cytochrome P450 2C19 (AID 899); note: nearly all actives have a fitted effect of over 60% in size; note: potency is the fitted concentration of half-maximal effect
# Sequence of Cytochrome P450 2C19 (Homo sapiens) (P33261 whole entry, looked up): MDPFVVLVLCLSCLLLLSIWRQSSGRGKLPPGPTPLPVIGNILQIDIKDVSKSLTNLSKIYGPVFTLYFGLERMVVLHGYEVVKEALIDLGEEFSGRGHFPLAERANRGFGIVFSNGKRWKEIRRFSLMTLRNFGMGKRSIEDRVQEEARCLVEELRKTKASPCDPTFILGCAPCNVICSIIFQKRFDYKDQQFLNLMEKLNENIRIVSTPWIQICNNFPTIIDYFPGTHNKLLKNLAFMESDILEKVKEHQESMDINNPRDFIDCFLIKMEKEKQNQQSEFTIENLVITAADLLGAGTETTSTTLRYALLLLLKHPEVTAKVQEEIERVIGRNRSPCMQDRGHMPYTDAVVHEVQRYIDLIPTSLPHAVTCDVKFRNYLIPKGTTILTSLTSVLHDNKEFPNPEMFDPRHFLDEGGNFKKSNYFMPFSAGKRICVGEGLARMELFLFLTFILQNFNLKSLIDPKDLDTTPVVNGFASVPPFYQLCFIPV
# How it was run: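 Signal comes from luciferase acting on luciferin released by CYP2C19-mediated hydroxylation of Luciferin-H EGE, 10uM (KM). Assay mix: 5nM enzyme, 50mM KPO4; 60 min at 37C with NADPH regeneration. Data normalized against 57uM ketoconazole.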
compound,measurement,setting,value
CC(=O)c1c(O)cc(O)cc1O,Potency,[1],3.16 µM (active)
same,Potency,[2],inactive
same,outcome,[3],inactive
same,outcome,[4],inactive
Nc1nc2c(ncn2C2OC(COC(=O)c3ccccc3)C(OC(=O)c3ccccc3)C2OC(=O)c2ccccc2)c(=O)[nH]1 (stereo not given),Potency,[1],3.98 µM (active)
same,Potency,[2],inactive
same,outcome,[3],inactive
same,outcome,[4],inactive
C=C1C2CC[C@@]3(C)C(c4ccoc4)OC(=O)C[C@@]13OC1CC(OC(C)=O)C(C)(C)C(CC(=O)OC)[C@@]12C (stereo not given in full),Potency,[1],1.26 µM (active)
same,Potency,[2],inactive
same,outcome,[3],inactive
same,outcome,[4],inactive
C/C(CCC(=O)OC[C@@H]1O[C@H](C#Cc2ccccc2)C=C[C@@H]1Oc1ccc(C)cc1)=N/O[C@@H](C)CN1CCCc2nc(C)c(C)cc21,Potency,[1],3.98 µM (active)
same,"activity change, positive = activation",[2],-95.5% [at 11.4 µM] (inactive)
same,Potency,[5],3.16 µM (active)
same,Potency,[6],3.16 µM (active)
CCN1C(C)=C(C(=O)OC)C(c2ccccc2)N2C(=O)[C@](O)(C(=O)OC)C(c3ccccc3)C(C(=O)c3ccccc3)=C12 (stereo not given in full),Potency,[1],3.16 µM (active)
same,"activity change, positive = activation",[2],-65.7% [at 11.4 µM] (inactive)
same,Potency,[6],inactive
CC(=O)c1ccc(OC2C(O)COC2/C=C/c2ccc(Cl)cc2)cc1 (stereo not given),"activity change, negative = inhibition",[1],-27.7% [at 11.4 µM] (inactive)
same,"activity change, positive = activation",[2],-50% [at 11.4 µM] (inactive)
same,Potency,[5],inactive
same,Potency,[6],inactive
CCO[C@H](c1cc(OC)cc([N+](=O)[O-])c1OC)[C@H](C)/C=C\CC(=O)OC,Potency,[1],3.98 µM (active)
same,"activity change, positive = activation",[2],-72.1% [at 11.4 µM] (inactive)
same,Potency,[6],0.398 µM (active)
CC(C)CCN1CCc2nc(COc3ccccc3)c3c(c2C1)COC(C)C3 (stereo not given),Potency,[1],3.16 µM (active)
same,"activity change, positive = activation",[2],-76.7% [at 11.4 µM] (inactive)
same,Potency,[5],inactive
same,Potency,[6],inactive
CCCCc1nc2c(c3c1CC(C)OC3)CN(CCC(C)C)CC2 (stereo not given),Potency,[1],3.98 µM (active)
same,"activity change, positive = activation",[2],-60.1% [at 11.4 µM] (inactive)
same,Potency,[6],inactive
CCOC(c1cc(OC)cc([N+](=O)[O-])c1OC)C(C)C(OC)[C@@H](C)/C=C/CC(=O)OC (stereo not given in full),Potency,[1],3.98 µM (active)
same,"activity change, positive = activation",[2],-78.6% [at 11.4 µM] (inactive)
same,Potency,[6],1 µM (active)
CC(C)(C)c1ccc(OC2C(O)COC2/C=C/C#Cc2ccccc2)cc1 (stereo not given),Potency,[1],3.16 µM (active) and 3.98 µM (active)
same,"activity change, positive = activation",[2],-77.1% [at 11.4 µM] (inactive) and -67.5% [at 11.4 µM] (inactive)
same,Potency,[5],inactive
same,Potency,[6],3.16 µM (active) and inactive
COc1ccc(/C=C/N(CCc2ccc(OC)c(OC)c2)C(=O)C(F)(F)F)cc1,Potency,[1],2 µM (active)
same,"activity change, positive = activation",[2],-97.3% [at 11.4 µM] (inactive)
same,Potency,[6],0.0794 µM (active)
COc1cccc([C@@H]2Oc3ccc(OC)cc3/C(=N/OC[C@@H](O)COCc3ccco3)[C@@H]2O)c1,Potency,[1],3.16 µM (active)
same,"activity change, positive = activation",[2],-84.1% [at 11.4 µM] (inactive)
same,Potency,[6],1.58 µM (active)
COCC#Cc1ccc(C2C(C)CCC3C(=O)N4C(CCC(C)C4c4ccc(C#CCOC)cc4)C(=O)N32)cc1 (stereo not given),Potency,[1],1.26 µM (active)
same,"activity change, positive = activation",[2],-65.6% [at 11.4 µM] (inactive)
same,Potency,[5],inactive
same,Potency,[6],inactive
CO/N=C(/C)CCC(=O)OC[C@@H]1O[C@H](C#Cc2ccccc2)C=C[C@@H]1Oc1ccc(C)cc1,Potency,[1],3.98 µM (active)
same,"activity change, positive = activation",[2],-90.5% [at 11.4 µM] (inactive)
same,Potency,[5],inactive
same,Potency,[6],3.98 µM (active)
C[C@@H](c1ccccc1)N1C(=O)[C@H]2[C@H]3[C@H](O)[C@H](O)C/C(=N/OC[C@@H](O)COCc4ccco4)[C@@H]3CC[C@@H]2C1=O,Potency,[1],3.16 µM (active)
same,"activity change, positive = activation",[2],-82.9% [at 11.4 µM] (inactive)
same,Potency,[6],inactive
CCOC(=O)OCC1C=C[C@H](c2cc(-c3ccccc3)ccc2O)C(c2ccc(C(C)=O)cc2)O1 (stereo not given in full),Potency,[1],3.16 µM (active)
same,"activity change, positive = activation",[2],-86.1% [at 11.4 µM] (inactive)
same,Potency,[6],3.16 µM (active)
COc1ccc(O[C@H]2C=C[C@@H](c3ccccc3)O[C@H]2COC(=O)CC/C(C)=N\O[C@@H](C)c2cn([C@H](CO)Cc3ccccc3)nn2)cc1,Potency,[1],3.98 µM (active) and 5.01 µM (active)
same,"activity change, positive = activation",[2],-87.6% [at 11.4 µM] (inactive) and -97.7% [at 11.4 µM] (inactive)
same,Potency,[6],63.1 nM (active) and 631 nM (active)
C/C=C/OC(=O)NC(c1ccccc1)[C@@]1(C(=O)OCC)CCCC1=O (stereo not given in full),Potency,[1],0.0158 µM (active)
same,"activity change, positive = activation",[2],-71.4% [at 11.4 µM] (inactive)
same,Potency,[6],0.0251 µM (active)
C=CCC1C=CC(Oc2ccc(F)cc2C)C(CO)O1 (stereo not given),Potency,[1],3.98 µM (active)
same,"activity change, positive = activation",[2],-81.3% [at 11.4 µM] (inactive)
same,Potency,[5],inactive
same,Potency,[6],0.251 µM (active)
